An excerpt weighted towards active compounds, which were near 11% of everything screened.
Luciferase inh: blocks purified firefly luciferase enzyme activity. P08659. purified P. pyralis luciferase, luminescence, biochemical. Potency, µM (series often up to 115 µM), most hits filed as inhibitors. 2.5% of 76,000 active. AID 1347043; active means well fitted curve in the direction sought with a large enough effect; inconclusive means small, poorly fitted or top-dose-only effect, or another doubt; inactive means no such curve, though single readings can be large; an effect the other way counts as inactive or inconclusive; further: on the % scale 0 is the no-effect control and ±100 the full control effect; nearly all actives have a fitted effect of over 65% in size
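Luminescence read by CCD imager after adding enzyme (10nM final) to wells holding compound, titrated in qHTS. Substrates 10uM each D-luciferin and ATP; buffer 50mM Tris acetate pH 7.5, 10mM Mg acetate, Tween-20, BSA.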
HEK cytotox: cytotoxic compounds in HEK 293 cells; HEK 293 viability, ATP luminescence (CellTiter-Glo), 48-72 h; 6.6% of 94,000 active; AID 1345083; Potency, µM (series often up to 115 µM), for the others: top-dose activity change, negative = cytotoxicity, actives largely listed as inhibitors; active means well fitted curve in the direction sought with a large enough effect; inconclusive means small, poorly fitted or top-dose-only effect, or another doubt; inactive means no such curve, though single readings can be large; an effect the other way counts as inactive or inconclusive; further: on the % scale 0 is the no-effect control and ±100 the full control effect; nearly all actives have a fitted effect of over 60% in size
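Cytotoxicity was scored by loss of ATP-coupled luminescence (CellTiter-Glo) in HEK 293 cells. Compound treatment ran 48 or 72 hr at 37 degree Celsius, 5% CO2, 95% humidity.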
NIH3T3 tox: NIH 3T3 cell cytotoxicity; NIH 3T3 viability, CellTiter-Glo ATP luminescence, 48-72 h; Potency, µM (series often up to 96.7 µM), for the others: at the highest dose activity change, negative = cytotoxicity, most hits filed as inhibitors; 4.3% of 94,000 active; AID 1345082; active means well fitted curve in the direction sought with a large enough effect; inconclusive means small, poorly fitted or top-dose-only effect, or another doubt; inactive means no such curve, though single readings can be large; an effect the other way counts as inactive or inconclusive; further: on the % scale 0 is the no-effect control and ±100 the full control effect; nearly all actives have a fitted effect of over 55% in size
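Viability of NIH 3T3 cells after 48 or 72 hr compound treatment at 37 °C was assessed by CellTiter-Glo, with luminescence imaged following a 10 min room-temperature step.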
hNpr1 antagonist: human Npr1 receptor antagonism; P16066; HEK293 hNpr1 GloSensor cGMP, ANP-stimulated luminescence; Potency, µM (highest dose often 46.3 µM), without a hit: top-dose activity change, negative = inhibition, actives largely listed as inhibitors; 1.6% of 76,000 active; further: on the % scale 0 is the no-effect control and ±100 the full control effect; nearly all actives have a fitted effect of over 60% in size
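HEK293 cells stably expressing human Npr1 and cGMP GloSensor pGS-40F, loaded 2 h with 2% GloSensor reagent, given compound 30 min at room temperature. Luminescence read before and 20 min after 0.1 nM hNppA.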
Npr1 antag conf: hNpr1 antagonism, confirmation assay; shares compounds with hNpr1 antagonist; HEK293 hNpr1 cGMP GloSensor luminescence, ANP-stimulated; Potency, µM (highest dose often 57.6 µM), for inactives: at the highest dose activity change, negative = inhibition, most hits filed as inhibitors; 76% of 1,400 active; AID 1347044; further: nearly all actives have a fitted effect of over 70% in size
NPR2 antag: hNpr2 antagonism, selectivity versus Npr1. HEK293 hNpr2 GloSensor cGMP luminescence, CNP-stimulated. AID 1347046. Potency, µM (top dose mostly 57.6 µM), for the others: at the top dose activity change, negative = inhibition, actives largely listed as inhibitors. 67% of 1,400 active. shares compounds with hNpr1 antagonist; further: nearly all actives have a fitted effect of over 70% in size
Target sequence (P20594 whole entry, looked up): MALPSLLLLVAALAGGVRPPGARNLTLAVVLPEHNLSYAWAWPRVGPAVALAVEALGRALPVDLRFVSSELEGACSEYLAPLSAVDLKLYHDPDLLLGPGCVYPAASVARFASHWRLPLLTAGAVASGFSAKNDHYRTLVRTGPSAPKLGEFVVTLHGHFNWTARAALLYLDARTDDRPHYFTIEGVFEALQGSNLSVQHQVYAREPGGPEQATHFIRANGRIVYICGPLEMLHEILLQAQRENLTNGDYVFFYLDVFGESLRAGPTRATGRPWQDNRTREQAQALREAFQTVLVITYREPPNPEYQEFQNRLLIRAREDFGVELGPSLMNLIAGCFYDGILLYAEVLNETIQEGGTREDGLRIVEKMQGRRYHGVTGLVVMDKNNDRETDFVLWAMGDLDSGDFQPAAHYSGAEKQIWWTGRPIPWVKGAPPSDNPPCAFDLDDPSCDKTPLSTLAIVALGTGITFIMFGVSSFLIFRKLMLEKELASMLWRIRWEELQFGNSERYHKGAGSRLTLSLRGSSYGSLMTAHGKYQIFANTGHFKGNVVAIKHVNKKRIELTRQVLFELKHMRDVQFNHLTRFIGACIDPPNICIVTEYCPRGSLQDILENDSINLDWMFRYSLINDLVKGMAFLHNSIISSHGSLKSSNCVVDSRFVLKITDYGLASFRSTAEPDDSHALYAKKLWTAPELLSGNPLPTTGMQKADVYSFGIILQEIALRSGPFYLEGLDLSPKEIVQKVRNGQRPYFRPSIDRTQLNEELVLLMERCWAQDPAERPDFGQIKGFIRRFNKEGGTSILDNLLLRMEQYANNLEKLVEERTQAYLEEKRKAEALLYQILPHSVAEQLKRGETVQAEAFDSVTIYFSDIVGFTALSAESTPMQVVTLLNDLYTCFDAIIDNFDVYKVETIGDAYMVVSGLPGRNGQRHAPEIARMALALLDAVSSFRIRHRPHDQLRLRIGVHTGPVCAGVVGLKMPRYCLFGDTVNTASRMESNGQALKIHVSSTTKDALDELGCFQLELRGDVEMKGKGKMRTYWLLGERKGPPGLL
FLuc inh counter: FLuc enzyme inhibition, Npr1 counter-screen; shares compounds with hNpr1 antagonist; purified FLuc enzyme, luminescence, Km substrate; Potency, µM (titrated, usually from 57.6 µM), inactives show at the top dose activity change, negative = inhibition, hits mostly inhibitors; 0.7% of 1,400 active; AID 1347047; active means well fitted curve in the direction sought with a large enough effect; inconclusive means small, poorly fitted or top-dose-only effect, or another doubt; inactive means no such curve, though single readings can be large; an effect the other way counts as inactive or inconclusive; further: series mostly up to about 58 µM; 0% is about no effect
GloSensor cGMP: control cell line activity, Npr1 antagonist counter-screen | shares compounds with hNpr1 antagonist | Potency, µM (doses to about 57.6 µM), for the others: at the highest dose activity change, negative = inhibition, hits mostly inhibitors | 69% of 1,400 active | HEK293 GloSensor cGMP, SNP-stimulated, luminescence | AID 1347051; further: on the % scale 0 is the no-effect control and ±100 the full control effect; nearly all actives have a fitted effect of over 70% in size
* = called active by the depositor; i = inactive; ? = inconclusive; · = no result given; ! = a repeat was not active; [ ] = remark or other dose. Unless noted, the call rests on the fitted dose curve. Potency means the concentration at half of the fitted maximal effect.

SMILES	Luciferase inh	HEK cytotox	NIH3T3 tox	hNpr1 antagonist	Npr1 antag conf	NPR2 antag	FLuc inh counter	GloSensor cGMP
COc1ccc(-c2cc(N3CCC(NC(=O)c4cc(OC)c(OC)c(OC)c4)C3)n[nH]2)cc1 (stereo unspecified)	i	?	-19%	0%	·	·	·	·
CC(C)CN[C@H]1CO[C@H]2[C@@H]1OC[C@@H]2Nc1nccc(-c2cccs2)n1	i	?	?	25µM*	40µM*	?	4%[86.2 µM]	31µM*
CC1=NS(=O)(=O)N(C)C=C1C(=O)OCc1nc(-c2ccccc2F)no1	i	-4%	-14%	?	?	?	-2%	?
CCN(CC)C(=O)N1CC(Oc2ccc(-c3nc(C)no3)cc2)C1	i	?	?	16µM*	24µM*	?	0%	?
COc1ccc(CN2C(=O)COC[C@@H]2[C@H](O)c2ccc(NC(=O)Cc3ccccc3)cc2)cc1	i	?	?	2%	·	·	·	·
CSc1cccc(NC(=O)Cn2c(N3CCC(C)CC3)nc(C)cc2=O)c1	i	11µM*	11µM*	11µM*	12µM*	14µM*	0%	9.7µM*
COCC(=O)NCCNC(=O)c1cccc(-c2ccsc2)c1	·	-16%[172 µM]	-28%[138 µM]	·	·	·	·	·
COCCNc1ncc(-c2cccc(C(C)=O)c2)c2c1OCC2	?	?	?	0%[70.6 µM]	·	·	·	·
Cc1ccccc1C(=O)N1CCC2(CC1)N=C(c1ccc(Br)cc1)NO2	i	?	?	14µM*	27µM*	24µM*	2%	24µM*
COc1ccc(CCC(=O)N2CCC(Cc3nc(-c4ccc(OC)cc4)no3)CC2)cc1	i	?	?	11µM*	17µM*	17µM*	0%	12µM*
COc1ccc(C2(C(=O)N3CCC(Cc4nc(-c5ccc(F)cc5)no4)CC3)CC2)cc1	i	?	?	5.6µM*	4.8µM*	6.1µM*	0%	6.1µM*
O=C(Nc1ccc(Cl)cc1)c1cc2n(n1)CC(c1ccc(Cl)cc1)OC2 (stereo unspecified)	i	?	?	11µM*	24µM*	?	-2%	27µM*
N#Cc1ccccc1CN1CCCC(C(=O)NCc2ccccc2)CCNC(=O)CC1 (stereo unspecified)	i	i	-11%	4µM*	14µM*	6.1µM*	3%	15%
O=C(Nc1ccc(-c2nnc3n2CCCC3)cc1)c1ccccc1F	i	2%	2%	0%	·	·	·	·
CCOc1ccc(C(=O)NC2CCN(c3cc(-c4ccccc4)[nH]n3)CC2)cc1OCC	i	?	-16%	-5%	·	·	·	·
CC(C)N1C[C@H](C(=O)NCCOc2ccccc2)[C@H](C(=O)O)C1	?	-17%	-12%	-23%	·	·	·	·
O=C(C1CCCC1)N1CCC(CCOc2ccc(F)cc2)C1 (stereo unspecified)	i	?	?	?	?	?	3%	22µM*
CCc1noc(-c2cn(C3CCN(C(=O)C(C)Oc4cccc(Cl)c4)CC3)nn2)n1 (stereo unspecified)	i	-35%	?	-14%	·	·	·	·
COc1ccccc1Nc1ccnc(N2CCC[C@H]2C(=O)NCCc2ccccc2F)n1	·	?	-19%	·	·	·	·	·
Cc1nn2c(c1-c1ccccc1[S+](C)(=O)[O-])N(Cc1ccc(C(=O)O)s1)CCC2	i	?	13µM*	3.2µM*	9.9µM*	28µM*	3%[86.2 µM]	5µM*
O=C1COc2ccc(Nc3ccc(Cl)cc3)nc2CN1Cc1nc2ccccc2s1	i	32µM*	40µM*	?	?	?	-3%[86.2 µM]	?
CC(=O)Nc1ccc(S(=O)(=O)N[C@H]2CO[C@H]3[C@@H]2OC[C@H]3OC(=O)Nc2ccc(Oc3ccccc3)cc2)cc1	i	?	?	11µM*	12µM*	17µM*	?	12µM*
COc1ccc(C2Cn3nnc(C(=O)N4CCN(C(=O)c5cccc(F)c5)CC4)c3CO2)cc1 (stereo unspecified)	i	?	?	?	22µM*	22µM*	-1%	22µM*
COc1ccc(C2Cn3nnc(C(=O)N4CCN(C(=O)c5cc(F)ccc5F)CC4)c3CO2)cc1 (stereo unspecified)	i	?	-27%	?	19µM*	19µM*	4%	19µM*
CCc1cc(=O)n(CC(=O)N2CCN(c3ccccc3OC)CC2)c(-c2ccccc2)n1	i	40µM*	?	-19%	?	-24%	2%	-3%
SMILES	Luciferase inh	HEK cytotox	NIH3T3 tox	hNpr1 antagonist	Npr1 antag conf	NPR2 antag	FLuc inh counter	GloSensor cGMP
O=C(Nc1cccc(Cl)c1)C1CCCN1c1nc2ncccc2o1 (stereo unspecified)	i	-18%	-28%	-1%	·	·	·	·
O=C1CCC2(CCN(c3nc4ccccc4s3)CC2)CN1Cc1cccnc1	i	?	-25%	13µM*	17µM*	19µM*	-5%	15µM*
COc1cccc(-c2cc(C3CCN(C(=O)c4ccc(Br)cc4)CC3)[nH]n2)c1	i	?	?	?	27µM*	?	3%	?
COc1ccc(-c2noc(CC3CCN(C(=O)CCCc4ccccc4)CC3)n2)cc1	i	28µM*	?	?	17µM*	19µM*	-6%	19µM*
O=C(NCCc1ccccc1)c1nc2sccn2c1-c1ccncc1	·	-8%	-23%	·	·	·	·	·
O=C(c1cc(Cl)ccc1F)N1CCN(C(=O)c2nnn3c2COC(c2ccccc2)C3)CC1 (stereo unspecified)	i	?	-27%	?	24µM*	?	0%	?
CC(C)c1noc(-c2cn(C3CCCN(C(=O)c4cccc(Cl)c4)C3)nn2)n1 (stereo unspecified)	i	?	-24%	-28%	·	·	·	·
C=CCOc1cccc(-c2nc(C(=O)Nc3ccccc3)cs2)c1	?	?	?	1%	·	·	·	·
COc1ncccc1-c1nc(-c2c(C)noc2C)cc2[nH]c(C)cc12	i	?	?	3%[70.6 µM]	·	·	·	·
O=c1[nH]c(C2CCN(Cc3ccc(-c4cccnc4)cc3)CC2)nc2ccc(F)cc12	i	?	5.6µM*!	?	19µM*	19µM*	0%	17µM*
